In PubChem BioAssay one finds z-score and composite z-score data, which are given here for nine compounds.

Active and inactive are the calls of the source. Unless noted, the rule behind the calls is not given here.

The nature of assay [1]: compound effects on lung adenocarcinoma cell viability – A549, calcein-AM fluorescence, 48 h, basal, profiling panel (AID 1162). Note: test concentration not given here. The following applies: higher = more signal.
A short description of assay [2]: compound effects on differentiated 3T3-L1 adipocyte viability – cell-based, 3T3-L1 adipocytes, calcein-AM fluorescence, 48 h, basal, profiling panel (AID 1163). Note: test concentration not given here. Conditions: 3T3-L1 adipocytes viability, higher = more signal.
Assay [3] can be described thus: compound effects on hepatocellular carcinoma cell viability – HepG2, calcein-AM fluorescence, 48 h, basal, profiling panel (AID 1164). Note: test concentration not given here. The following applies: higher = more signal.
Assay [4] in a line: compound effects on multiple myeloma cell viability – MM1S, calcein-AM fluorescence, 48 h, basal, profiling panel (AID 1165). Note: test concentration not given here. Conditions: higher = more signal.
A short description of assay [5]: calcein-AM signal in unstimulated myeloma cells – cell-based, calcein-AM fluorescence, 48 h, PK04 Diversity Set, profiling panel (AID 1166).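 Note: cells grown under basal conditions without added stimulus; test concentration not given here.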 The following applies: RPMI8226 myeloma viability, higher = more signal.
The nature of assay [6]: JC-1 mitochondrial signal, unstimulated HepG2 cells – cell-based, JC-1 fluorescence, 24 h, 100 nL compound, profiling panel (AID 1167). Note: test concentration not given here. Conditions: HepG2 mitochondrial potential, higher = more signal.
Assay [7] is described as follows: JC-1 mitochondrial signal, unstimulated adipocytes – cell-based, JC-1 fluorescence, 3T3-L1 adipocytes, 24 h, 100 nL compound, profiling panel (AID 1168). Note: test concentration not given here. The following applies: JC-1 mitochondrial fluorescence, higher = more signal, called active from +8 up or from −8 down.
Assay [8] is described as follows: JC-1 mitochondrial signal, unstimulated myeloma cells – cell-based, JC-1 fluorescence, RPMI8226, 24 h, 100 nL compound, profiling panel (AID 1169). Note: test concentration not given here. Conditions: JC-1 mitochondrial potential fluorescence, higher = more signal.
The nature of assay [9]: JC-1 mitochondrial signal, unstimulated MM1S myeloma – cell-based, JC-1 fluorescence, 24 h, 100 nL compound, profiling panel (AID 1170). Note: test concentration not given here. The following applies: MM1S mitochondrial potential, higher = more signal.
Assay [10] can be described thus: resazurin metabolic signal in A549 cells – cell-based, resazurin fluorescence, 24 h, PK04 Diversity Set, profiling panel (AID 1171). Note: test concentration not given here. Conditions: A549 viability, higher = more signal, called active from +8 up or from −8 down. (Resazurin is reduced to fluorescent resorufin, in cell work by metabolically active cells.)
Assay [11] is described as follows: resazurin metabolic signal in HepG2 cells – cell-based, resazurin fluorescence, 24 h, PK04 Diversity Set, profiling panel (AID 1172). Note: test concentration not given here. Conditions: HepG2 viability, higher = more signal.
Assay [12] can be described thus: budding yeast growth changes without added modifier – OD600, strain BY4716, 24 h, basal condition, primary screen (AID 1173). Conditions: S. cerevisiae BY4716 growth, OD600, 24 h; higher = more signal, called active from +8 up or from −8 down.
A short description of assay [13]: viability profiling in MM1S myeloma cells – cell-based, resazurin fluorescence, basal, 24 h, PK04 Diversity Set, profiling panel (AID 1174). Note: test concentration not given here. The following applies: higher = more signal, called active from +8 up or from −8 down.
The target of assay [14] is Dihydroorotate dehydrogenase (quinone), mitochondrial (Plasmodium falciparum (isolate 3D7)) (UniProt Q08210). As to the kind of experiment: inhibition of P. falciparum DHODH – biochemical, C-terminal His tag, absorbance 600 nm, primary screen (AID 1175).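 Note: recombinant parasite enzyme with a five histidine tag at its C terminus; test concentration not given here.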 Conditions: PfDHODH enzyme, DCIP absorbance 600 nm; higher = more signal, called active from +8 up or from −8 down.
The nature of assay [15]: inhibition of PAO1 biofilm formation – strain PAO1, LB-PBS medium, absorbance 600 nm, primary screen (AID 1176). Note: test concentration not given here. The following applies: P. aeruginosa PAO1 growth/biofilm, A600, 12 h; higher = more signal.
Assay [16] in a line: growth modulation of vineyard yeast isolate – strain RM11-1a, OD600, basal, 24 h, primary screen (AID 1177).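 Note: cultures grown under basal conditions with no added stressor; test concentration not given here.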 Conditions: S. cerevisiae RM11-1a growth, OD600, 24 h; higher = more signal, called active from +8 up or from −8 down.
The nature of assay [17]: growth of efflux-deficient E. coli DRC39 – strain DRC39, OD650, 24 h, E. coli filamentation inducers, primary screen (AID 1178).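 Note: growth measured as culture turbidity by optical density at 650 nm; test concentration not given here.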 Conditions: E. coli DRC39 acrAB, higher = more signal, called active from +8 up or from −8 down.
A short description of assay [18]: growth of efflux-deficient E. coli DRC39 – strain DRC39, OD650, 48 h, E. coli filamentation inducers, primary screen (AID 1179).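 Note: screen aims at cell division blockers that make cells filament.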 The following applies: E. coli DRC39 delta-acrAB growth, higher = more signal, called active from +8 up or from −8 down.
Assay [19] is described as follows: viability profiling in RPMI8226 myeloma cells – cell-based, resazurin fluorescence, basal, 24 h, PK04 Diversity Set, profiling panel (AID 1180).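 Note: RPMI8826 multiple myeloma cell line at 5000 cells per well; test concentration not given here.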 The following applies: higher = more signal.
The target of assay [20] is E3 ubiquitin-protein ligase XIAP (Homo sapiens) (UniProt P98170). Description: small molecules binding XIAP protein – biophysical, small-molecule microarray, fluorescence 635 nm, primary screen (AID 1181).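 Note: score merges 667 nm emission and signal to noise over triplicate slides.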 Conditions: higher = more signal.
Chain of E3 ubiquitin-protein ligase XIAP (Homo sapiens) (P98170 whole entry, looked up): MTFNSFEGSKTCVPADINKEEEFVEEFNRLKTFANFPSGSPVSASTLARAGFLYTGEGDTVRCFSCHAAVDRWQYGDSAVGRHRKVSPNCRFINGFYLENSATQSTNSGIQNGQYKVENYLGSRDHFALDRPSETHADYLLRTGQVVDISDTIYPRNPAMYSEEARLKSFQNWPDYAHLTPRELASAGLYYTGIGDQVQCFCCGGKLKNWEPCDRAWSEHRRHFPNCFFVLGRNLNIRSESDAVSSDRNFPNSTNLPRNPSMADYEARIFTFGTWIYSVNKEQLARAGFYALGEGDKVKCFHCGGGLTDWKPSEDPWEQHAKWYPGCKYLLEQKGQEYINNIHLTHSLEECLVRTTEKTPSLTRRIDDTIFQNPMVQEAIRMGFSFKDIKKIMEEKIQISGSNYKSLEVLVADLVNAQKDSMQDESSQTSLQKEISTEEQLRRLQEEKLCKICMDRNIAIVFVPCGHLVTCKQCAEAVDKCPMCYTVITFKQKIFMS

Chain of Dihydroorotate dehydrogenase (quinone), mitochondrial (Plasmodium falciparum (isolate 3D7)) (Q08210 whole entry, looked up): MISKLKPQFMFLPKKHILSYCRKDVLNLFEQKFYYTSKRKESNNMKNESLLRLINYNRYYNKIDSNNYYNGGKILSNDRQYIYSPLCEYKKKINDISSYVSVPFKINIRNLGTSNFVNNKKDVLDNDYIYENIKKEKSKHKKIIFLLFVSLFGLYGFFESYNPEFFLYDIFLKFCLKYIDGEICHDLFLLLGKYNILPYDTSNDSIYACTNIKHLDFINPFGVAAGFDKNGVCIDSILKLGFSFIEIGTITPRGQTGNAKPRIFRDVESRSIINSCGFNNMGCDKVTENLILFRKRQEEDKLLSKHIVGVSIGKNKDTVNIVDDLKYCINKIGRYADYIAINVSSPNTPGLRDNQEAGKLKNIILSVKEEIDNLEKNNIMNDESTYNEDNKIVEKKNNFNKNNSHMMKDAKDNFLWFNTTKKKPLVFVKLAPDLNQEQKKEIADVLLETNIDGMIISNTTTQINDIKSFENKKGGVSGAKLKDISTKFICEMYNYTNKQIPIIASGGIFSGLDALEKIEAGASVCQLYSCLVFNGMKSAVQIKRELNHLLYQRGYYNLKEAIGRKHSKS

Regarding `CN(C)CCCCCCNC(=O)[C@@H]1C[C@@H]2C(=O)N[C@@H](Cc3ccccc3)C(=O)N2[C@@H]1c1ccc(O)cc1`, the z-score is -0.58 in assay [1]; 0.502 in [2]; -0.948 in assay [3]; -1.45 in assay [4]; -0.571 in [5]; -1.15 in [6]. Moreover, the z-score is -1.42 (inactive) in assay [7]; -0.00023 in assay [8]; 0.0429 in assay [9]; -1.03 (inactive) in assay [10]; -0.591 in [11]; -0.58 (inactive) in assay [12]. Besides, the z-score was -1.09 (inactive) in assay [13]; -0.0059 (inactive) in assay [15]; 0.179 (inactive) in [16]; -0.725 (inactive) in assay [17]; -1.25 (inactive) in [18]; -0.974 in assay [19]. Also, the composite z-score in assay [14] was 0.0288 (inactive); in assay [20] it was 0.458.
In the case of `CCC[C@@H]1C[C@@]1(CCC)[C@@H](NS(=O)(=O)c1cccc2cccnc12)c1ccc(Cl)cc1`, the z-score in assay [1] was 1.54; in [2], -1.13; in assay [3], 0.112; in [4], 0.0781; in assay [5], -0.99; in [6] it was 3.46. The z-score was 0.112 (inactive) in assay [7]; 0.137 in assay [8]; -0.855 in assay [9]; -0.132 (inactive) in assay [10]; -0.0373 in assay [11]; 1.43 (inactive) in assay [12]. Besides, the z-score is -0.151 (inactive) in assay [13]; 0.908 (inactive) in assay [15]; 1.24 (inactive) in assay [16]; -0.251 (inactive) in assay [17]; -0.0357 (inactive) in assay [18]; -0.0909 in assay [19]. The composite z-score is 0.283 (inactive) in [14] and 0.0999 in assay [20].
As for `CCOC(=O)C[C@H]1[C@H](OC(=O)c2ccc(C(=O)c3ccccc3)cc2)[C@@H](NC(=O)c2ccccc2)c2cc(OCCCO)ccc2N1C(=O)c1ccc2ccccc2n1`, the z-score in assay [1] was 0.29; in assay [2], -0.356; in assay [3] it was 0.74; in assay [4] it was 0.294; in assay [5] it was -0.465; in assay [6], 1. Besides, the z-score is 1.76 (inactive) in [7]; -0.517 in assay [8]; -0.386 in [9]; -0.142 (inactive) in [10]; -0.524 in [11]; 0.47 (inactive) in assay [12]. The z-score is -0.145 (inactive) in [13]; 0.207 (inactive) in assay [15]; -0.0205 (inactive) in assay [16]; -0.674 (inactive) in [17]; -0.374 (inactive) in assay [18]; -0.0826 in assay [19]. The figures for the composite z-score in assay [14] and in assay [20] were -0.0918 (inactive) and 0.0997, respectively.
On to `CC(C)=CCN[C@H](CO)c1ccccc1`, for which the z-score in assay [1] is -0.11; in [2], 1.93; in assay [3] it was -0.0885; in [4] it was -1.22; in [5] it was -1.9; in [6] it was -0.416. Moreover, the z-score was 0.476 (inactive) in assay [7]; -0.0908 in assay [8]; 0.559 in [9]; -0.278 (inactive) in assay [10]; -0.347 in assay [11]; -6.22 (inactive) in assay [12]. In addition, the z-score in [13] was -0.362 (inactive); in [15], -0.517 (inactive); in assay [16], -0.17 (inactive); in assay [17], -0.387 (inactive); in assay [18], -1.49 (inactive); in assay [19], -0.974. Further, the composite z-score was -2.14 (inactive) in [14] and 0.213 in assay [20].
For the compound `CC1(C)[C@@H]2CC(C(O)C3C=CC4C(=O)N(Cc5ccccc5)C(=O)C4N3n3cnnc3)=C[C@H]1C2` (stereo not given in full), the z-score is -0.868 in [1]; -0.622 in [2]; 0.0607 in assay [3]; -0.0282 in [4]; 0.346 in assay [5]; -0.237 in assay [6]. Moreover, the z-score is 0.352 (inactive) in [7]; -0.124 in [8]; -0.649 in [9]; 1.18 (inactive) in assay [10]; 0.883 in [11]; 1.22 (inactive) in [12]. In addition, the z-score was -0.12 (inactive) in assay [13]; -0.445 (inactive) in assay [15]; 1.29 (inactive) in assay [16]; -0.539 (inactive) in assay [17]; 0.102 (inactive) in [18]; -0.192 in assay [19]. In addition, the figures for the composite z-score in [14] and in assay [20] were 0.525 (inactive) and 0.136, respectively.
Consider `NC(=O)NCC#Cc1ccc2c(c1)[C@]1(C(=O)N2)[C@H](c2ccc(O)cc2)N2[C@H](c3ccccc3)[C@H](c3ccccc3)OC(=O)[C@H]2[C@@H]1C(=O)O`, for which the z-score was 0.517 in assay [1]; 0.145 in assay [2]; 0.829 in assay [3]; 0.343 in assay [4]; -1.12 in [5]; -1.2 in assay [6]. Besides, the z-score is -1.47 (inactive) in assay [7]; 0.183 in assay [8]; -0.713 in assay [9]; -0.397 (inactive) in [10]; 0.587 in [11]; 0.453 (inactive) in assay [12]. For the same compound, the z-score was 0.277 (inactive) in assay [13]; 0.237 (inactive) in assay [15]; 0.726 (inactive) in [16]; -0.338 (inactive) in assay [17]; -0.176 (inactive) in assay [18]; 0.772 in [19]. In addition, the composite z-score in assay [14] is -0.268 (inactive); in [20], 0.0975.
As for `CCc1cccc(NC(=O)O[C@H]2[C@H](OC(=O)Nc3ccccc3-c3ccccc3)[C@@H](OC(=O)Nc3ccccc3-c3ccccc3)[C@@H](OC)O[C@@H]2CO)c1`, the z-score in assay [1] is -4.21; in assay [2], 0.175; in [3] it was -4.64; in assay [4], -3.46; in assay [5], -4.11; in assay [6], -1.11. The z-score in [7] was 1.66 (inactive); in assay [8], -1.1; in [9] it was -1.91; in [10], -6.15 (inactive); in [11], -4.43; in [12] it was 0.972 (inactive). For the same compound, the z-score is -4.83 (inactive) in assay [13]; 0.0279 (inactive) in [15]; 0.924 (inactive) in assay [16]; -1.04 (inactive) in assay [17]; -0.361 (inactive) in [18]; -5.09 in [19]. Further, the values for the composite z-score in [14] and in assay [20] were 0.153 (inactive) and 0.19, respectively.
As for `C=CCNC(=O)[C@H]1[C@@H]2C(=O)O[C@@H](c3ccccc3)[C@@H](c3ccccc3)N2[C@@H](c2ccccc2OCCO)[C@]12C(=O)Nc1ccc(C#CCC(C(=O)OC)C(=O)OC)cc12`, the z-score was 0.246 in assay [1]; -0.72 in [2]; -0.845 in assay [3]; -3.34 in assay [4]; -4.63 in assay [5]; -0.64 in assay [6]. The z-score in [7] is 2.62 (inactive); in assay [8], -1.32; in [9], -2.23; in [10], 0.545 (inactive); in assay [11], 0.57; in assay [12], 2.25 (inactive). Besides, the z-score in [13] is -7.81 (inactive); in assay [15] it was 2.07 (inactive); in assay [16], 3.57 (inactive); in assay [17] it was 0.284 (inactive); in assay [18], -0.303 (inactive); in assay [19], -7.24. For the same compound, the composite z-score in [14] is -0.95 (inactive); in [20] it was -0.159.
Take `C=C[C@H](CO)NS(=O)(=O)c1ccc(Br)cc1`: the z-score is 1.52 in [1]; 0.131 in [2]; 1.34 in [3]; -0.328 in [4]; -0.451 in assay [5]; 0.63 in assay [6]. Besides, the z-score in assay [7] is 0.489 (inactive); in assay [8], 0.3; in assay [9], 0.525; in [10], 0.204 (inactive); in assay [11], 0.578; in assay [12] it was 0.0356 (inactive). In addition, the z-score was 0.44 (inactive) in assay [13]; -0.621 (inactive) in assay [15]; 0.34 (inactive) in assay [16]; 0.328 (inactive) in [17]; 0.276 (inactive) in [18]; 0.0112 in assay [19]. For the same compound, the composite z-score in assay [14] is -1.05 (inactive); in assay [20] it was -0.0559.
